40 compounds from the supplement of paper PMC8975748 can be followed below.

Counter-ions that a name gives are not always drawn.

The test system of the experiment is Saccharomyces cerevisiae BY4741 SeMeCo community. Briefly: z-score of subpopulation abundance vs DMSO median, subpopulation auxotrophic for HLUM; higher = larger share of this subpopulation than in DMSO controls. The settings on record: 10 µM; 24 h; SM minimal medium; subpopulation (auxotrophy): HLUM. As to the method: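 Fluorescent four-plasmid SeMeCo (self-establishing metabolically cooperating S. cerevisiae BY4741 community; plasmids pH-mRuby2, pL-mWasabi, pU-eCFP, pM-TagRFP657) was grown 24 h in minimal SM medium with each Selleck FDA-approved drug at 10 µM in 384-well plates. Cells were fixed and imaged by high-content confocal microscopy. For each auxotrophic subpopulation (and the prototroph), a z-score gives the deviation from the DMSO vehicle-control population median.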
Regarding `CN(C)C(=O)COC(=O)Cc1ccc(OC(=O)c2ccc(NC(=N)N)cc2)cc1` [Camostat Mesilate], the “z-score of subpopulation abundance” value is -0.69.
As for `Cn1cc(C(=O)[C@@H]2CCc3[nH]cnc3C2)c2ccccc21` [Ramosetron Hydrochloride], the figure is 0.88; as for `Cc1cc(NS(=O)(=O)c2ccc(N)cc2)nc(C)n1` [sulfaisodimidine], 0.48; as for `Cc1ccc(S(=O)(=O)NC(=O)NN2CC3CCCC3C2)cc1` (stereo not given) [Gliclazide], -0.17.
Regarding `CN[C@@H]1[C@@H](O[C@H]2O[C@H](CO)[C@@H](N)[C@H](O)[C@H]2O)OC2C[C@@H](N)[C@@H](O[C@H]3[C@H](O)[C@@H](O)[C@H](N)C[C@@H]3N)OC2[C@@H]1O` (stereo not given in full) [Apramycin Sulfate], the “z-score of subpopulation abundance” value was determined as 1.47.
As for `CCC[S+]([O-])c1ccc2[nH]c(NC(=O)OC)nc2c1` (stereo not given) [Albendazole Oxide], the figure is -1.11.
The same measure for `CCN1CCC[C@H]1CNC(=O)c1cc(S(N)(=O)=O)ccc1OC` [Levosulpiride]: -0.54; for `CCCN1C[C@H](C)[C@@H](O)[C@](C)(O)[C@@H](CC)OC(=O)[C@H](C)[C@@H](O[C@H]2C[C@@](C)(OC)[C@@H](O)[C@H](C)O2)[C@H](C)[C@@H](O[C@@H]2O[C@H](C)C[C@H](N(C)C)[C@H]2O)[C@](C)(O)C[C@H]1C` [Gamithromycin]: -0.18; for `CC[C@H](C)C[C@H](C)CCCCCCCCC(=O)N[C@H]1C[C@@H](O)[C@@H](NCCN)NC(=O)[C@@H]2[C@@H](O)CCN2C(=O)[C@H]([C@H](O)CCN)NC(=O)[C@H]([C@H](O)[C@@H](O)c2ccc(O)cc2)NC(=O)[C@@H]2C[C@@H](O)CN2C(=O)[C@H]([C@@H](C)O)NC1=O` [Caspofungin Acetate]: 127.
As for `CC(C)c1c(C(=O)Nc2ccccc2)c(-c2ccccc2)c(-c2ccc(F)cc2)n1CC[C@@H](O)C[C@@H](O)CC(=O)O` [Atorvastatin], the figure is 0.49; as for `C[C@H](NCc1ccc(OCc2cccc(F)c2)cc1)C(N)=O` [Safinamide Mesylate], 0.33.
Take `Cc1c(-c2ccccc2)oc2c(C(=O)OCCN3CCCCC3)cccc2c1=O` [Flavoxate HCl]: the “z-score of subpopulation abundance” value amounted to 1.01.
For `CCCCCCCCN=c1ccn(CCCCCCCCCCn2ccc(=NCCCCCCCC)cc2)cc1` [Octenidine Dihydrochloride], the “z-score of subpopulation abundance” value turned out to be 58.5.
The same measure for `CC(C)[C@H]1CC[C@H](C(=O)N[C@H](Cc2ccccc2)C(=O)O)CC1` [Nateglinide]: 0.69; for `O=C(O[C@H]1CN2CCC1CC2)N1CCc2ccccc2[C@@H]1c1ccccc1` [Solifenacin succinate]: 0.94; for `Cc1ccc(Cl)c(Nc2ccccc2C(=O)O)c1Cl` [Meclofenamate Sodium]: -0.31.
As for `Cc1ccc(-c2ncc(Cl)cc2-c2ccc(S(C)(=O)=O)cc2)cn1` [Etoricoxib], the figure is -0.24; as for `Oc1c(Cl)cc(Cl)cc1Sc1cc(Cl)cc(Cl)c1O` [Bithionol], 2.92.
The same measure for `COc1ccc2c(c1)c(CC(=O)OCC(=O)O)c(C)n2C(=O)c1ccc(Cl)cc1` [Acemetacin]: -0.61; for `COc1cc([C@@H]2c3cc4c(cc3[C@@H](O[C@@H]3O[C@@H]5CO[C@@H](c6cccs6)O[C@H]5[C@H](O)[C@H]3O)[C@H]3COC(=O)[C@H]23)OCO4)cc(OC)c1O` [Teniposide]: 0.55.
`Nc1nc2[nH]cc(CCc3ccc(C(=O)N[C@@H](CCC(=O)O)C(=O)O)cc3)c2c(=O)[nH]1` [Pemetrexed Disodium Hydrate]: the “z-score of subpopulation abundance” value came to 3.48.
As for `NC12CC3CC(CC(C3)C1)C2` [Amantadine], the figure is -0.31; as for `CCCCOc1ccc(C(=O)CCN2CCCCC2)cc1` [Dyclonine HCl], -0.65; as for `CS(=O)(=O)c1ccc([C@@H](O)[C@@H](CO)NC(=O)C(Cl)Cl)cc1` [Thiamphenicol], -0.23.
The same measure for `CN1CCCN=C1/C=C/c1cccs1` [Pyrantel Pamoate]: -0.17.
Take `CNCCCN1c2ccccc2CCc2ccccc21` [Desipramine Hydrochloride]: the “z-score of subpopulation abundance” value is -0.78.
As for `O=C(CCCN1CCN(c2ccccn2)CC1)c1ccc(F)cc1` [Azaperone], the figure is 0.31.
The same measure for `C[C@@H](O)[C@H]1C(=O)N2C(C(=O)[O-])=C(SC3Cn4cnc[n+]4C3)[C@H](C)[C@H]12` (stereo not given in full) [Biapenem]: -0.81.
Consider `COc1ccc2cc3[n+](cc2c1OC)CCc1cc2c(cc1-3)OCO2` [Berberine Sulfate], for which the “z-score of subpopulation abundance” value is -0.34.
As for `CC(=O)O[C@]1(C(C)=O)CC[C@H]2[C@@H]3C[C@H](C)C4=CC(=O)CC[C@]4(C)[C@H]3CC[C@@]21C` [Medroxyprogesterone acetate], the figure is -0.36.
Turning to `CCS(=O)(=O)CCn1c([N+](=O)[O-])cnc1C` [Tinidazole], the “z-score of subpopulation abundance” value was -0.4.
The same measure for `CCN(CC)CCOCCOC(=O)C1(c2ccccc2)CCCC1` [Pentoxyverine Citrate]: -0.26.
On to `CO[C@H]1C[C@@H]2CC[C@@H](C)[C@@](O)(O2)C(=O)C(=O)N2CCCC[C@H]2C(=O)O[C@H]([C@H](C)C[C@@H]2CC[C@@H](O)[C@H](OC)C2)CC(=O)[C@H](C)/C=C(\C)[C@@H](O)[C@@H](OC)C(=O)[C@H](C)C[C@H](C)/C=C/C=C/C=C/1C` [Rapamycin (Sirolimus)], for which the “z-score of subpopulation abundance” value came to 20.9.
The same measure for `CCCN[C@H]1CCc2nc(N)sc2C1` [Pramipexole]: 0.18; for `Cc1nc2n(c(=O)c1CCN1CCC(c3noc4cc(F)ccc34)CC1)CCCC2O` (stereo not given) [Paliperidone]: -0.53.
The same measure for `C=C1CCN([C@H](C)[C@](O)(Cn2cncn2)c2ccc(F)cc2F)CC1` [Efinaconazole]: 20.3.
As for `CCN1CCN(C(=O)N[C@@H](C(=O)N[C@@H]2C(=O)N3C(C(=O)O)=C(CSc4nnnn4C)CS[C@H]23)c2ccc(O)cc2)C(=O)C1=O` [Cefoperazone], the figure is 0.24.
Turning to `CC(=O)Oc1ccc(C(=C2CCCCC2)c2ccc(OC(C)=O)cc2)cc1` [Cyclofenil], the “z-score of subpopulation abundance” value was -0.2.
As for `Clc1ccc(COC(Cn2ccnc2)c2ccc(Cl)cc2Cl)c(Cl)c1` (stereo not given) [Miconazole], the figure is 9.68; as for `CNCCCC1c2ccccc2C=Cc2ccccc21` [Protriptyline hydrochloride], -0.01.
